Out of some 1,900 compounds screened, about 1,200 (63%) were called active. The set was probably picked from earlier hits. Not all results are given here. A number with no mark means an inactive call. Cut-off read from the data, not from the text of the source: active = inhibition above about 22%; inactive = the rest.
test: rat intestinal IEC-6 viability loss – cell-based, luminescence, cytotoxicity control, confirmation (AID 1907); conditions: IEC-6 rat intestinal epithelial viability, at 5 µM, stronger effect = higher value;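 note: 0% = vehicle and 100% = reference cytotoxic drug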

Row | Compound | inhibition
1 | Cc1cc2ccccn2c1C(C[N+](=O)[O-])c1c(F)cccc1Cl (stereo not drawn) | 10.8%
2 | CC1=CC(=Cc2sc3ccccc3[n+]2C)C=C(C)O1 | 32.9% (active)
3 | COc1cc(-n2c(=S)[nH]c3ccc(C)cc3c2=O)c(Cl)cc1Cl | -14.8%
